This is a sample that favours compounds with a hit; in the whole collection about 2.6% have one here.
SmPrx2 inh = Schistosoma mansoni Prx2 inhibition | AID 448 | Potency, µM | S. mansoni Prx2 activity coupled to TGR/GSH (TGR is thioredoxin glutathione reductase), NADPH fluorescence loss, qHTS | actives 0.07% (n = 65,000)
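Prx2 activity was followed as the loss of NADPH fluorescence (ex 365/em 450 nm), read every 30 sec for 8 min after H2O2 start. The enzyme mix (50 nM Prx2, 25 nM TGR, GSH, NADPH; pH 7.4 phosphate buffer) was incubated with compound for 15 min at room temperature first.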
LT uptake inh = inhibitors of anthrax lethal toxin internalization | Cells, anthrax lethal toxin internalization, FRET ratio (460/530) | Potency, µM (titrated, usually from 40 µM), for inactives: at the top dose activity change, negative = inhibition, hits mostly inhibitors | actives 0.67% (n = 70,000); further: on the % scale 0 is the no-effect control and ±100 the full control effect; nearly all actives have a fitted effect of over 50% in size
AmpC nodet inh = blocks E. coli AmpC beta-lactamase in absence of detergent; P00811; AmpC nitrocefin hydrolysis, absorbance 480 nm, no detergent; Potency, µM (titrated, usually from 28.7 µM), inactives show at the top dose activity change, negative = inhibition; actives 1.8% (n = 71,000); further: % of control where 0% means no effect
Target sequence (P00811 whole entry, looked up): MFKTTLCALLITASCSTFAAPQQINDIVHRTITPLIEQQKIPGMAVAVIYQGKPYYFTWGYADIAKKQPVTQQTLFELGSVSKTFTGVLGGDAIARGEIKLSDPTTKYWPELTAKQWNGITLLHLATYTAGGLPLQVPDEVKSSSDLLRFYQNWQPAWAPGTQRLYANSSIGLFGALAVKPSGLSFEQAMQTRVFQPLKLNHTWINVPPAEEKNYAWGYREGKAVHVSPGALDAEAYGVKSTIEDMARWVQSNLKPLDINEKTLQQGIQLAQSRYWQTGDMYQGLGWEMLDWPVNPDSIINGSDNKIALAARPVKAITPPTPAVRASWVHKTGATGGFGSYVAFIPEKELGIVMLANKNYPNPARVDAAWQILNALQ
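AmpC, 20 mM phosphate pH 7.0; 15 min cpd preinc, RT; start with nitrocefin (800 uM stock); A480 kinetic read, 20 s intervals, 4 min. No-enzyme wells = negative control.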
AmpC det inh = AmpC beta-lactamase inhibition, detergent assay | P00811 | purified AmpC, nitrocefin hydrolysis with detergent | Potency, µM (doses to about 28.7 µM), without a hit: at the top dose activity change, negative = inhibition | actives 0.09% (n = 71,000); active means well fitted curve in the direction sought with a large enough effect; inconclusive means small, poorly fitted or top-dose-only effect; further: on the % scale 0 is the no-effect control and ±100 the full control effect
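E. coli AmpC (5.3 nM) in 20 mM phosphate pH 7.0 with 0.01% Triton X-100, preincubated 15 min RT with compound; nitrocefin (2 uL of 800 uM stock) hydrolysis followed by 480 nm absorbance every 20 s over 4 min.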
The depositor's hits bear a star; ! = not active in a repeat; [ ] = another dose, or the depositor's remark. Unless noted, the call rests on the fitted dose curve. Potency means the concentration at half of the fitted maximal effect.

What do the screens show for `Cn1nc(-c2ccc(Cl)cc2)c2cc(C(=O)N3CCN(c4ccccc4)CC3)sc21`?
SmPrx2 inh: >57; LT uptake inh: inconclusive; AmpC nodet inh: 3.98µM*[single pt active]; AmpC det inh: 12.6%

What do the screens show for `N#Cc1c(-c2ccccc2)cc(-c2ccco2)c(C#N)c1N`?
LT uptake inh: inconclusive; AmpC nodet inh: 6.31µM*; AmpC det inh: 12.4%

What do the screens show for `CCN1CCN(CCNC(=O)C2CCN(Cc3nc(-c4ccc(Cl)cc4)oc3C)CC2)CC1`?
SmPrx2 inh: >57; LT uptake inh: inconclusive; AmpC nodet inh: 3.98µM*[single pt active]; AmpC det inh: 12.2%

How did CCCCCCCCCCCC1=C(O)C(=O)C=C(O)C1=O do in these assays?
SmPrx2 inh: >57; LT uptake inh: inconclusive; AmpC nodet inh: 3.98µM*; AmpC det inh: -14.3%

What do the screens show for `Cc1c(-c2ccc(O)cc2)nn(-c2ccc(O)cc2)c1-c1ccc(OCCN2CCCCC2)cc1`?
SmPrx2 inh: >57; LT uptake inh: 15.8µM*; AmpC nodet inh: -19.3%; AmpC det inh: -3.0%

What do the screens show for `ClP(Cl)(Cl)(Cl)Cl`?
LT uptake inh: -0.7%; AmpC nodet inh: -5.5%; AmpC det inh: 8.7%

How did NC(=O)c1cc(-c2ccccc2)nc(N2CCOCC2)n1 do in these assays?
LT uptake inh: -12.4%; AmpC nodet inh: inconclusive; AmpC det inh: 24.4%

Results for O=C(c1csnn1)N1CCC2(CCCN(c3ccc(-c4ccccc4)cc3)C2)CC1 ?
SmPrx2 inh: >57; LT uptake inh: 2.1%; AmpC nodet inh: 9.5%; AmpC det inh: -1.5%

What do the screens show for `CC(C)N(Cc1nc(-c2ccc(Cl)cc2)no1)C(=O)CCC1CCCC1`?
SmPrx2 inh: >57; LT uptake inh: inconclusive; AmpC nodet inh: 3.98µM*[single pt active]; AmpC det inh: 9.2%

Results for CC1=C2[C@@H]3OC(=O)[C@H](C)[C@H]3CC[C@@]2(C)C=CC1=O ?
SmPrx2 inh: >57; LT uptake inh: 6.2%; AmpC nodet inh: -6.0%; AmpC det inh: -0.5%

Results for Cc1oc(-c2ccc(Cl)cc2)nc1CN1CCC(C(=O)NCCCN2CCCC2=O)CC1 ?
SmPrx2 inh: >57; LT uptake inh: -4.7%; AmpC nodet inh: 93.1%; AmpC det inh: 12.0%

How did Brc1ccc(-c2nnc3sc(CNC4CCCC4)cn23)cc1 do in these assays?
SmPrx2 inh: >57; LT uptake inh: -11.3%; AmpC nodet inh: 3.98µM*[single pt active]; AmpC det inh: 10.4%

What do the screens show for `CC1(C)N=C(N)N=C(N)N1c1cccc(OCc2cccc(N)c2)c1`?
SmPrx2 inh: >57; LT uptake inh: -6.8%[8 µM]; AmpC nodet inh: -4.2%[5.75 µM]; AmpC det inh: -2.3%[5.75 µM]

What do the screens show for `COC(=O)[C@@H]1C[C@H]1[C@@H](NC(=O)c1ccc(Br)cc1)c1ccccc1`?
LT uptake inh: -16.4%; AmpC nodet inh: -6.2%; AmpC det inh: 12.1%

Results for CC1(C)Cn2c(nnc2-c2ccccc2)S1 ?
SmPrx2 inh: >57; LT uptake inh: -5.7%; AmpC nodet inh: -3.0%; AmpC det inh: -0.6%

Results for O=C(O)C(Cc1cccs1)C(=O)O ?
SmPrx2 inh: >57; LT uptake inh: 0.7%[8 µM]; AmpC nodet inh: -0.1%[5.75 µM]; AmpC det inh: 0.8%[5.75 µM]

What do the screens show for `Oc1cc(Cl)c(Cl)c(Cl)c1`?
LT uptake inh: 12.6µM*; AmpC nodet inh: -17.2%; AmpC det inh: 10.3%

How did CC(C)(C)c1ccc(/C=C/C(=O)Nc2ccc3c(c2)OCCO3)cc1 do in these assays?
LT uptake inh: 3.98µM*

Results for N#Cc1cc2ccccc2nc1SCC(=O)Nc1ccc(S(=O)(=O)N2CCCC2)cc1 ?
SmPrx2 inh: >57; LT uptake inh: -4.8%; AmpC nodet inh: 5.01µM*; AmpC det inh: 14.3%

What do the screens show for `COC(=O)c1sc2nc(-c3ccco3)ccc2c1N`?
SmPrx2 inh: >57; LT uptake inh: 2.6%; AmpC nodet inh: -10.5%; AmpC det inh: -4.3%

Results for COC(=O)N[C@H](c1ccccc1)[C@@]1(C)C[C@@H]1[C@@H](C)C(=O)Nc1ccc2ccccc2c1 ?
SmPrx2 inh: >57; LT uptake inh: 10µM*; AmpC nodet inh: 16.4%; AmpC det inh: -4.4%

What do the screens show for `O=c1cc(-c2ccc(Cl)cc2)[nH][nH]1`?
SmPrx2 inh: >57; LT uptake inh: 11.8%; AmpC nodet inh: -5.2%; AmpC det inh: -0.6%

How did CN1CCN(CCCN2c3ccccc3Sc3ccc(C(F)(F)F)cc32)CC1 do in these assays?
SmPrx2 inh: >57; LT uptake inh: 10µM*!; AmpC nodet inh: 29.3%[5.75 µM]; AmpC det inh: 0.1%[5.75 µM]

What do the screens show for `C[C@@H](O)[C@H]1C(=O)N2C(C(=O)O)=C(S[C@@H]3CN[C@H](C(=O)N(C)C)C3)[C@H](C)[C@H]12`?
SmPrx2 inh: >57; LT uptake inh: 0.501µM*; AmpC nodet inh: 26.8%[12.8 µM]; AmpC det inh: -1.3%[12.8 µM]

What do the screens show for `CCCN1C(=O)c2cc(C(=O)NCc3cccs3)ccc2C1O` (stereo not given)?
SmPrx2 inh: >57; LT uptake inh: -17.5%; AmpC nodet inh: 3.98µM*[single pt active]; AmpC det inh: 8.6%

What do the screens show for `O=C(c1ccccc1C(=O)N1CCN(c2ccccc2F)CC1)N1CCN(c2ccccc2F)CC1`?
LT uptake inh: -13.6%; AmpC nodet inh: 129.3%; AmpC det inh: -0.7%

What do the screens show for `CN(CC(=O)Nc1ccc(C#N)cc1)Cc1ccc(Cl)cc1`?
SmPrx2 inh: >57; LT uptake inh: -12.6%; AmpC nodet inh: 3.6%; AmpC det inh: -1.7%

What do the screens show for `O=C(Nc1ccc2c(c1)OCO2)C1CCN(S(=O)(=O)c2cccs2)CC1`?
SmPrx2 inh: >57; LT uptake inh: -10.3%; AmpC nodet inh: inconclusive; AmpC det inh: 10.1%

Results for c1ccc(-c2nnc3sc(CN4CCC5(CC4)OCCO5)cn23)cc1 ?
SmPrx2 inh: >57; LT uptake inh: 8.1%; AmpC nodet inh: 4.8%; AmpC det inh: -4.1%

Results for O=C(Nc1ccc2c(c1)OCO2)C1Cc2ccccc2CN1S(=O)(=O)c1cccs1 (stereo not given) ?
SmPrx2 inh: >57; LT uptake inh: inconclusive; AmpC nodet inh: 10µM*[single pt active]; AmpC det inh: -5.6%

How did Cn1c(=O)c2[nH]cnc2n(C)c1=O.[CH2-][C@H](Cc1cccc2cc(C(=O)O)c(=O)oc12)OC.[Hg].[OH-] do in these assays?
SmPrx2 inh: inconclusive; LT uptake inh: inconclusive; AmpC nodet inh: 1.2%[5.75 µM]; AmpC det inh: -3.3%[5.75 µM]

Results for O=c1c2[nH]c3ccc(F)cc3c2ncn1CCN1CCN(Cc2ccccc2)CC1 ?
SmPrx2 inh: >57; LT uptake inh: -10.2%; AmpC nodet inh: 3.16µM*[single pt active]; AmpC det inh: 9.9%

What do the screens show for `Cn1cccc1C(=O)N1CCC[C@@]2(CCN(c3ccncc3)C2)C1`?
SmPrx2 inh: >57; LT uptake inh: 7.3%; AmpC nodet inh: -2.5%; AmpC det inh: -1.6%

Results for CCCN1C(=O)c2cc(C(=O)NCc3ccc(OC)cc3)ccc2C1O (stereo not given) ?
SmPrx2 inh: >57; LT uptake inh: 0.1%; AmpC nodet inh: 3.16µM*[single pt active]; AmpC det inh: 11.7%

How did Cn1nc(-c2ccc(Cl)cc2)c2cc(C(=O)N3CCN(c4ccccn4)CC3)sc21 do in these assays?
SmPrx2 inh: >57; LT uptake inh: inconclusive; AmpC nodet inh: 3.98µM*[single pt active]; AmpC det inh: 7.3%
